From PubChem
Only some compounds are listed: those with a hit (about 1% of all), similar ones and a draw of the others.
RGS4 inhibitor: inhibitors of human regulator of G protein signaling 4 | Potency, µM (doses to about 114 µM), most hits filed as inhibitors | Transcreener GDP fluorescence polarization, RGS4-accelerated GTP hydrolysis | 0.039% of 390,000 active | P49798; note: nearly all actives have a fitted effect of over 75% in size
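MLSMR compounds (23 nl, pin-transferred) preincubated 10 min at room temperature with a 500nM (2x) first reagent, then RGS4 at 900nM (2x) plus Transcreener GDP mix added; fluorescence polarization (620/688 nm) read before and after 90 min at 30 °C.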
rTrxR1 inhibitor: blocks rat thioredoxin reductase 1; O89049; recombinant rTrxR1, NADPH fluorescence consumption, selenite substrate; Potency, µM (series often up to 114 µM), hits mostly inhibitors; 1% of 390,000 active; note: nearly all actives have a fitted effect of over 65% in size
Target sequence (O89049 whole entry, looked up): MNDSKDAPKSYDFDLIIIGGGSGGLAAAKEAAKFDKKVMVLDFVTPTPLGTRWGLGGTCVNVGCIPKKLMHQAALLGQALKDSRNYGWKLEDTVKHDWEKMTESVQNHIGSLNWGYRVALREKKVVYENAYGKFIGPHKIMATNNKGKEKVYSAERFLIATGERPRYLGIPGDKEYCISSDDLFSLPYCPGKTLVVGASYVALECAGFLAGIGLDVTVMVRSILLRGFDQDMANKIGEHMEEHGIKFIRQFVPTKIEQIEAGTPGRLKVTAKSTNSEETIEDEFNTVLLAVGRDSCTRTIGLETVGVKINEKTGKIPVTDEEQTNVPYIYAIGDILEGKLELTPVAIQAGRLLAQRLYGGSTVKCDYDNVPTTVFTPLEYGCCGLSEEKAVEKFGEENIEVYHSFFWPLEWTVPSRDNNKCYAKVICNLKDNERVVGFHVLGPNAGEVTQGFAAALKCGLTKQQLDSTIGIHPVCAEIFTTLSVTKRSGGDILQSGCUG
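Rat TrxR1 (90 nM in the dispensed reagent) was pre-reduced with 400 uM NADPH for 5 min at room temperature, then incubated with compound for 15 min. After 400 uM selenite was added, NADPH fluorescence (Ex 340/Em 450 nm) was followed for 8 min.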
USP2a block: USP2a (human) protease inhibition; USP2 core, Ub-CHOP2 coupled fluorogenic reporter, 485/531; Potency, µM (doses to about 38.3 µM), actives largely listed as inhibitors; 0.01% of 330,000 active; AID 463254
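USP2 core (10nM final) preincubated 30min RT with compound in 20mM Tris-HCl pH 8.0, 2mM CaCl2, 2mM beta-mercaptoethanol, 0.05% CHAPS; 25nM Ub-CHOP2 plus 25nM reporter substrate added, fluorescence (Ex485/Em531) read after 60min.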
TrxR1 substrate: is turned over as a substrate by rat TrxR1; O89049; 0.01% of 390,000 active; Potency, µM (series often up to 114 µM); purified TrxR1 substrate turnover, NADPH consumption readout; note: nearly all actives have a fitted effect of over 50% in size
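Rat TrxR1, dispensed at 90 nM, was prereduced with 400 uM NADPH (final) for 5 min at ~22 deg C, then incubated with compound 15 min before 400 uM selenite. A first-read NADPH fluorescence drop versus no-compound background flagged substrates.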
Eya2 inh: blocks the phosphatase activity of human Eya2 | O00167 | recombinant Eya2, OMFP fluorescence dephosphorylation (OMFP is methylfluorescein phosphate) | Potency, µM (series often up to 76.9 µM), most hits filed as inhibitors | 0.006% of 330,000 active
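Eya2 (0.2 uM) preincubated 10 min at ambient with compound, then OMFP substrate added at 50 uM; 10 min reaction in 50 mM HEPES pH 7.5, 50 mM NaCl, 5 uM MgCl2, 0.05% BSA, 1 mM DTT. Fluorescence read at Ex 485/Em 525 nm.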
GALK inhibitor: galactokinase (human) inhibition. P51570. Purified GALK, Kinase-Glo residual ATP luminescence. Potency, µM (doses to about 57.5 µM), hits mostly inhibitors. 0.007% of 270,000 active. AID 1868
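Luminescence from leftover ATP (Ultra-Glo luciferase/luciferin) served as read-out after a 1 h room-temperature reaction of 5 nM GALK with 35 uM ATP and 100 uM galactose.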
Large screens that a line does not name were inactive; ! = a repeat was not active. Calls come from the whole dose curve; as a rule, active = well fitted curve in the direction sought with a large enough effect; inconclusive = small, poorly fitted or top-dose-only effect, or another doubt; inactive = no such curve, though single readings can be large; an effect the other way counts as inactive or inconclusive.

CCCC(O)(CCN1CCOCC1)c1ccc(Br)cc1 (stereo not drawn)	rTrxR1 inhibitor 35.5µM
Cn1cnc(S(=O)(=O)N2CCC(C(=O)Nc3ccc(Cl)c(C(F)(F)F)c3)CC2)c1	none (no result: USP2a block, Eya2 inh, GALK inhibitor)
CC(=O)c1cccc(OCc2cc(C(=O)N3C[C@@H](C)O[C@@H](C)C3)no2)c1	rTrxR1 inhibitor 10µM
C(=C\c1ccc2ccccc2n1)/c1cccnc1	none (no result: RGS4 inhibitor, USP2a block, Eya2 inh, GALK inhibitor)
O=c1[nH]/c(=C/c2ccc3c(c2)OCO3)c(=O)[nH]/c1=C/c1ccc2c(c1)OCO2	none (no result: RGS4 inhibitor, USP2a block, Eya2 inh, GALK inhibitor)
C(=C\c1ccnc2ccccc12)/c1ccc(N2CCN(c3ccc(/C=C/c4ccnc5ccccc45)cc3)CC2)cc1	none (no result: RGS4 inhibitor, USP2a block, Eya2 inh, GALK inhibitor)
COC(=O)CN1C(=O)S/C(=C/c2ccc(N3CCCCC3)o2)C1=O	RGS4 inhibitor inconclusive, rTrxR1 inhibitor 3.5µM, USP2a block inconclusive, Eya2 inh inconclusive
O=c1c(C(c2ccc(F)cc2)c2c(O)nc3n(c2=O)CCCS3)c(O)nc2n1CCCS2	rTrxR1 inhibitor 14.1µM
COc1ccc(C(C#N)N2CCC(c3ccccc3)=N2)cc1 (stereo not drawn)	rTrxR1 inhibitor 15.8µM
CCC1CCCCN1CCCNC(=O)c1ccc2c(c1)N(Cc1ccccc1F)C(=O)c1ccccc1S2(=O)=O (stereo not drawn)	none (no result: USP2a block, Eya2 inh, GALK inhibitor)
COc1ccc(C2=CC(c3ccc(OC)c(OC)c3)n3nnnc3N2)c(OC)c1 (stereo not drawn)	rTrxR1 inhibitor inconclusive
NS(=O)(=O)c1ccc(NC(=O)c2nc(S(=O)(=O)Cc3ccccc3F)ncc2Cl)cc1	rTrxR1 inhibitor 3.5µM (no result: RGS4 inhibitor, USP2a block, Eya2 inh, GALK inhibitor)
C=CC(=O)N1C/C(=C/c2ccc(F)cc2)C(=O)/C(=C\c2ccc(F)cc2)C1	RGS4 inhibitor inconclusive, rTrxR1 inhibitor 25.1µM (no result: USP2a block, Eya2 inh, GALK inhibitor)
O=C(O)CN1C(=O)/C(=C/c2ccc(N3CCCCC3)o2)SC1=S	RGS4 inhibitor inconclusive, rTrxR1 inhibitor 28µM, Eya2 inh inconclusive
OCc1ccc(-c2nn(Cc3ccccc3)c3ccccc23)o1	RGS4 inhibitor 23.8µM!, rTrxR1 inhibitor inconclusive (no result: GALK inhibitor)
N#Cc1nc(COc2ccccc2Cl)oc1NCc1cccnc1	rTrxR1 inhibitor 35µM
Cc1ccc(NC(=O)c2nc(S(=O)(=O)Cc3ccccc3F)ncc2Cl)cc1C	rTrxR1 inhibitor 3.2µM (no result: RGS4 inhibitor, USP2a block, Eya2 inh, GALK inhibitor)
CC(C)OC(=O)c1nn2c(C(F)(F)F)cc(-c3ccco3)nc2c1Cl	none
NS(=O)(=O)c1ccc(Oc2ccc(S(N)(=O)=O)cc2)cc1	none
CC1=C(C(=O)Nc2ccccc2)C(c2ccccn2)n2ncnc2N1 (stereo not drawn)	none (no result: USP2a block, Eya2 inh)
O=c1c2[nH]c3ccc(F)cc3c2nc2n1CCCS2	none
CC(C)(C)C(=O)/C(=C/c1ccncc1)n1cncn1	rTrxR1 inhibitor 17.8µM
COc1ccc(C(=O)Nc2nnc(C(C)C)s2)cc1OC	rTrxR1 inhibitor 79.4µM (no result: USP2a block, Eya2 inh, GALK inhibitor)
CSc1nc(NCCN(C)C)c2sc3nc(-c4ccco4)c4c(c3c2n1)CCC4	none (no result: USP2a block, Eya2 inh, GALK inhibitor)
Cc1ccc(O)c(CP(=O)(c2ccccc2)c2ccccc2)c1	none
O=c1c(C(c2ccccc2)c2c(O)nc3n(c2=O)CCS3)c(O)nc2n1CCS2	rTrxR1 inhibitor 7.08µM (no result: GALK inhibitor)
CC(=O)Oc1ccc(-c2nc(-c3ccccc3)no2)cc1	none (no result: RGS4 inhibitor, USP2a block, Eya2 inh, GALK inhibitor)
CCN1CCN(C(c2ccc(C(F)(F)F)cc2)c2ccc3cccnc3c2O)CC1 (stereo not drawn)	RGS4 inhibitor inconclusive, rTrxR1 inhibitor 3.5µM
CCCCCCCCCCCCCCCC[N+](C)(C)CCN(Cc1ccc(OC)cc1)c1ncccn1	USP2a block 10µM, Eya2 inh inconclusive (no result: GALK inhibitor)
Cc1ccc(NC(=O)c2cccc(NC(=O)/C=C/c3ccco3)c2)cc1C	rTrxR1 inhibitor 20µM
Nc1nc(CN2CCCCCC2)nc(Nc2ccccc2)n1	rTrxR1 inhibitor 15.8µM
Cc1csc[n+]1CC(=O)c1ccccc1	none (no result: RGS4 inhibitor, USP2a block, Eya2 inh, GALK inhibitor)
CCN(CC)c1ccc(C(=C2C=CC(=[N+](CC)CC)C=C2)c2ccccc2)cc1	RGS4 inhibitor inconclusive, rTrxR1 inhibitor 39.8µM (no result: USP2a block, Eya2 inh, GALK inhibitor)
CC(=O)c1cccc(OCc2cc(C(=O)N(C)CCC3CCOCC3)no2)c1	rTrxR1 inhibitor 8.91µM
COc1ccc(-c2ncncc2-c2csc(C)n2)c(O)c1OC	none
CC(=O)/C=C/c1ccc2c(c1)S(=O)(=O)N(C1CCCC1)[C@H]2CC(C)=O	none (no result: RGS4 inhibitor, USP2a block, Eya2 inh, GALK inhibitor)
CSc1ncc(Cl)c(C(=O)Nc2ccc(C)c(C)c2)n1	none
